Data published in PubChem BioAssay (NCI).
Compounds without any hit were thinned out: in the full panel of roughly 83,000, 20% have a hit.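 Testing used 96-well plates and a 48-hour single-concentration exposure. Example: -40 means 40% of the starting cells died.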 Values without a mark were called inactive. Active and inactive are the calls of the source. Rule for the calls: active = growth percent below 10; inactive = the rest.

Assays:
Experiment in all cases: NCI-60 one-dose screen, 48 h (100 = growth as untreated, 0 = no growth, -100 = all killed)
Details in all cases: 10 µM unless noted
HCT-15 colon = tested on: HCT-15 colon
HT29 colon = tested on: HT29 colon
SNB-75 CNS = tested on: SNB-75 CNS
SNB-19 CNS = tested on: SNB-19 CNS
U251 CNS = tested on: U251 CNS
PC-3 prostate = tested on: PC-3 prostate
SK-MEL-5 melanoma = tested on: SK-MEL-5 melanoma
UACC-62 melanoma = tested on: UACC-62 melanoma
LOX IMVI melanoma = tested on: LOX IMVI melanoma
SK-MEL-2 melanoma = tested on: SK-MEL-2 melanoma
EKVX NSCLC = tested on: EKVX NSCLC
SN12C renal = tested on: SN12C renal
UO-31 renal = tested on: UO-31 renal
TK-10 renal = tested on: TK-10 renal
ACHN renal = tested on: ACHN renal
A498 renal = tested on: A498 renal
CCRF-CEM leukemia = tested on: CCRF-CEM leukemia
MOLT-4 leukemia = tested on: MOLT-4 leukemia
CAKI-1 renal = tested on: CAKI-1 renal
SK-MEL-28 melanoma = tested on: SK-MEL-28 melanoma

SMILES	growth (HCT-15 colon)	growth (HT29 colon)	growth (SNB-75 CNS)	growth (SNB-19 CNS)	growth (U251 CNS)	growth (PC-3 prostate)	growth (SK-MEL-5 melanoma)	growth (UACC-62 melanoma)	growth (LOX IMVI melanoma)	growth (SK-MEL-2 melanoma)	growth (EKVX NSCLC)	growth (SN12C renal)	growth (UO-31 renal)	growth (TK-10 renal)	growth (ACHN renal)	growth (A498 renal)	growth (CCRF-CEM leukemia)	growth (MOLT-4 leukemia)	growth (CAKI-1 renal)	growth (SK-MEL-28 melanoma)
CC(C)(C)C(=O)c1c2c(c3ccc4c5ccccc5ccc4n13)C(=O)c1ccccc1C2=O	81.7%	111%	122%	88.7%	98.5%	83%	78.8%	97.2%	73.2%	104%	86.2%	99%	67.9%	118%	79.2%	188%	99.7%	94.3%	–	–
COc1cc(C2CC(c3ccc(Cl)cc3)=Nc3c(N)nc(N)nc3N2)ccc1Oc1nc(Nc2ccc(F)cc2)nc(N(C)C)n1 (stereo unspecified)	25.1%	14.3%	33.7%	47.7%	45%	21.9%	17.9%	84.4%	16%	64.1%	–	55.6%	34.6%	72.1%	62.3%	59.5%	47%	–	35.3%	–
c1n[nH]cc1-c1nc2ccc3[nH]ncc3c2c2c1CC1(CCOCC1)CC2	39%	25.9%	6.74% (active)	37.4%	29.3%	–	29%	14%	29.2%	24.5%	55.3%	28.8%	55.4%	29.2%	22.1%	-3.86% (active)	19.3%	22.2%	4.86% (active)	27.1%
COC(=O)c1c(C(=O)OC)c2c3ccccc3c3ccccc3n2c1C(=O)C(C)(C)C	46.6%	71.9%	83.5%	96.2%	85.3%	35.3%	46.8%	50.1%	81.4%	83.4%	–	87.3%	75.4%	105%	82%	132%	65.6%	45.7%	–	92.5%
O=C(Nc1nc2ccc([N+](=O)[O-])cc2s1)Nc1ccc(Cl)cc1Cl	49.1%	64.7%	-24.4% (active)	46.6%	11.4%	–	27.5%	56%	34.8%	65%	40.7%	29.4%	59.8%	40.9%	37.3%	-0.785% (active)	42.1%	33.9%	57.2%	79.5%
COc1cc(/C=C/C(=O)c2cnn(-c3cc(=O)[nH]c4ccc(Br)cc34)c2C)cc(OC)c1OC	-54.9% (active)	-58.7% (active)	9.81% (active)	-2.48% (active)	-76.7% (active)	-23.9% (active)	-96.2% (active)	-71.7% (active)	-89.8% (active)	-59.6% (active)	-57.8% (active)	-7.58% (active)	-80.7% (active)	1.77% (active)	-34.9% (active)	6.24% (active)	-19.6% (active)	-12.3% (active)	-4.42% (active)	–
COc1ccc2nc(NC(=O)c3ccc(N(C)C)cc3)sc2c1	59.4%	100%	101%	84.4%	93.5%	71.3%	55.7%	69.9%	87%	88.8%	63.4%	85.6%	46.7%	115%	77.5%	95.6%	47.7%	43.1%	–	–
COc1ccc(-c2cc(-c3ccccc3)c(C#N)c(=O)[nH]2)cc1S(N)(=O)=O	106%	105%	89.4%	92.3%	98.5%	97.2%	104%	110%	94.5%	104%	95.9%	124%	89.8%	96.8%	103%	91.2%	113%	136%	96.4%	–
COc1ccc(-n2c(NC(=O)N3CCN(C)CC3)c(C#N)c3ccccc32)cc1	57.5%	84.2%	-4.12% (active)	52.9%	41.9%	58.2%	37.4%	50.9%	9.35% (active)	72.9%	12.3%	23%	-15.6% (active)	12.4%	21.9%	139%	60.5%	43.9%	15%	–
Cn1cc(-c2cc3nc(-c4cn(C)c5ncc(Br)cc45)cc(N)n3n2)c2cc(F)ccc21	8.7% (active)	-28.5% (active)	24.9%	58.3%	-26.1% (active)	–	40.4%	-7.29% (active)	-69.7% (active)	88.8%	49%	26.4%	20.3%	16%	-7.44% (active)	125%	5.26% (active)	17.4%	-3.51% (active)	22.6%
O=C1c2cccc3c(N4CCN(c5ccccc5)CC4)ccc(c23)C(=O)N1c1cccc(-c2nn(-c3ccccc3)cc2-c2nc3ccccc3s2)c1	112%	116%	98.1%	100%	100%	–	99%	91.4%	94.5%	106%	86.6%	103%	68.1%	129%	94.9%	126%	98.8%	99.4%	83.3%	104%
Cc1ccc(Cl)cc1NC(=O)Nc1nc2ccc([N+](=O)[O-])cc2s1	-4.98% (active)	-18.9% (active)	-26.6% (active)	7.85% (active)	-26.6% (active)	2.69% (active)	-81.1% (active)	-15.4% (active)	-21.1% (active)	-47.1% (active)	-0.784% (active)	-25.7% (active)	-16.3% (active)	2.13% (active)	-19.8% (active)	–	3.14% (active)	6.23% (active)	-26% (active)	–
C=CCSc1nnc(-c2c(C)nc3sccn23)o1	92.7%	96.1%	69.1%	82.7%	88%	88.9%	95.5%	74.4%	95.5%	104%	76.4%	96.8%	71.8%	124%	88.5%	96.9%	90.3%	116%	77.9%	–
CCOC(=O)c1ccc(NC(=S)NC(=O)c2cccc(NC(=O)c3ccc(C)cc3)c2)cc1	75.3%	82.5%	73%	49.4%	2.07% (active)	–	85.8%	74.9%	51.9%	88.9%	74.7%	31%	63.9%	89.2%	75.5%	105%	78.3%	70.4%	76.8%	85.2%
COc1ccc(NC(=O)Cn2c(/C=C/c3cccc(Br)c3)nc3ccccc3c2=O)cc1	70.9%	51.9%	-29.7% (active)	49.3%	-1.66% (active)	79.3%	78.5%	68.4%	28.8%	80.3%	81.8%	5.79% (active)	-60.6% (active)	-39.4% (active)	-51.1% (active)	-51.1% (active)	86.8%	86.5%	55.7%	–
N#CC1=C(c2ccco2)Nc2c(c(-c3ccccc3)nn2-c2ccccc2)C12C(=O)Nc1ccc(Br)cc12 (stereo unspecified)	38.6%	49.5%	-8.95% (active)	60%	1.85% (active)	24.1%	59%	51.5%	21.3%	87%	56.2%	5.11% (active)	59.8%	65.9%	49.3%	124%	35.5%	36.2%	55.9%	–
COc1ccc2[nH]cc(-c3cc4nc(-c5cn(C)c6ncc(Br)cc56)cc(N)n4n3)c2c1	-70.5% (active)	-76.1% (active)	-56.9% (active)	-29.4% (active)	-76.1% (active)	-39.5% (active)	-88.3% (active)	-82.5% (active)	-97.9% (active)	-34.7% (active)	–	-83.2% (active)	-69.1% (active)	-42.5% (active)	-97.6% (active)	-51% (active)	-31% (active)	-27.5% (active)	–	-92.4% (active)
